Rows were chosen to be rich in hits. Some 3.2% of all compounds tested hit in one or more screens of this group.
esBAF inh: inhibitors of esBAF chromatin remodeling in mouse ES cells | Bmi1-luciferase knock-in reporter, 24 h; 100% = twice the neutral-well signal | reporter increase, % at 12.5 µM | actives 2% (n = 350,000) | AID 602393; in the data active = activation above about 40%; inconclusive = no clear call, values can overlap the other calls;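 also: a rise in the Bmi1 reporter signal indicates esBAF inhibition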
dFosB activator: activators of mouse delta FosB homodimer; P13346; purified delta FosB, TAMRA-CDK5 oligo fluorescence polarization; percent of positive-control signal above neutral wells; actives 0.99% (n = 340,000); activation, % at 25 µM;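 active = mean activation above about 17%, with every replicate also reaching it, limit read from the data, passing the limit was not always enough; inconclusive = only one of the two conditions met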
CDK5 p35 inh: inhibitors of human CDK5/p35 kinase | Q00535+Q15078 | Recombinant CDK5/p35, ADP-Glo luminescence, 60 min | inhibition, % at 10 µM | actives 0.01% (n = 330,000) | AID 488839;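 active = highest replicate inhibition of at least 50% and at least 75% of replicates reaching 50%; inconclusive = only one of the two criteria met; inactive = both criteria failed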
Target sequence (Q00535 whole entry, looked up): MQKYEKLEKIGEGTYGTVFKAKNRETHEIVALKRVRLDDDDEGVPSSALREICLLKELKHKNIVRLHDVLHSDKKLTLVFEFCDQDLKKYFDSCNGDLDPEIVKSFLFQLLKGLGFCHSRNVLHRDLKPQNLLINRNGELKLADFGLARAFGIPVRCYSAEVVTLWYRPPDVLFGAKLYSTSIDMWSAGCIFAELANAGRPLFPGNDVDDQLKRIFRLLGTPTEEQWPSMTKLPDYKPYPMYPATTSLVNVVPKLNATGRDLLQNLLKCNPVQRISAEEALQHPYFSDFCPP
Target sequence (Q15078 whole entry, looked up): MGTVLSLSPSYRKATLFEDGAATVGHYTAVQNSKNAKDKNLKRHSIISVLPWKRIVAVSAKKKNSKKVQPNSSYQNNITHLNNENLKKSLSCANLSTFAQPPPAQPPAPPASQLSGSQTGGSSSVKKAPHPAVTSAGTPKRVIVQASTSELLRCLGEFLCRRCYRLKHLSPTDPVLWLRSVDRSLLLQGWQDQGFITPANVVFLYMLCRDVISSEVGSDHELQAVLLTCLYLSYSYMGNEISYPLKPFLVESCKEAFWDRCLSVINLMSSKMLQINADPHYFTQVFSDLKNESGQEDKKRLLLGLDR
Rtt109 Vps75: C. albicans Rtt109 histone acetyltransferase inhibition | Q5AAJ8 | purified Rtt109/Vps75, ThioGlo CoA-SH fluorescence, 4 h | inhibition, % at 34.9 µM | actives 0.16% (n = 330,000) | AID 540336;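 active = inhibition of at least 50% in every replicate; inconclusive = best replicate reaches 50% inhibition but some replicates fall short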
SMARCA2 activ: SMARCA2 function activation, primary screen; activation, % at 9.1 µM; AID 652017; actives 1% (n = 370,000); MG213 cells, MMTV-luciferase reporter, dexamethasone, overnight; in the data active = activation above about 7.8%
DYRK1A inh: inhibitors of rat Dyrk1A kinase; ADP-Glo luminescence, NFATc1 peptide; actives 0.43% (n = 310,000); Q63470; inhibition, % at 12.5 µM; AID 504441; in the data active = inhibition above about 50%
Of the large screens only hits and unclear results are named; the others gave an inactive call.

c1ccc(-c2onc3cc4c(cc23)OCCO4)cc1	esBAF inh 68
CC(C)NC(=O)N[C@@H]1C=C[C@@H](CC(=O)O)O[C@@H]1CO	none (no result: dFosB activator, CDK5 p35 inh, Rtt109 Vps75, SMARCA2 activ, DYRK1A inh)
O=C(Nc1ccccc1)N[C@H]1CC[C@@H](CCNC(=O)c2ccccc2F)O[C@@H]1CO	none (no result: dFosB activator, CDK5 p35 inh, Rtt109 Vps75, SMARCA2 activ, DYRK1A inh)
CCCOc1ccc(-c2c(C(=O)N/N=C/c3ccc(C)cc3)nnn2-c2nonc2N)cc1	none (no result: dFosB activator, CDK5 p35 inh, Rtt109 Vps75, DYRK1A inh)
Cc1cc(/C=C2\SC(=S)N(Cc3ccco3)C2=O)c(C)n1-c1cccnc1	esBAF inh 43.4
C[C@@H]1CN([C@@H](C)CO)C(=O)c2cccc(NC(=O)C3CCCCC3)c2O[C@H]1CN(C)S(=O)(=O)c1ccc(F)cc1	none (no result: dFosB activator, CDK5 p35 inh, Rtt109 Vps75, SMARCA2 activ, DYRK1A inh)
O=C(Nc1ccc(F)c(Cl)c1)c1cc(C2CCCN(C(=O)CCc3ccccc3)C2)on1 (stereo unspecified)	esBAF inh 46.9 (no result: dFosB activator, CDK5 p35 inh, Rtt109 Vps75, DYRK1A inh)
COc1ccc(NC(=O)Nc2ccc3c(c2)C(=O)N([C@H](C)CO)C[C@H](C)[C@H](CN(C)S(=O)(=O)c2ccccc2)OCCCC[C@H](C)O3)cc1	none (no result: dFosB activator, CDK5 p35 inh, Rtt109 Vps75, SMARCA2 activ, DYRK1A inh)
O=C(COc1ccccc1C(=O)c1cnn(-c2ccccc2)c1)Nc1ccccc1	esBAF inh 49 (no result: Rtt109 Vps75)
O=C(O)c1cc2ccccc2c2c1C(=O)c1ccccc1-2	none (no result: dFosB activator, CDK5 p35 inh, Rtt109 Vps75, DYRK1A inh)
CS(=O)(=O)Nc1ccc2c(c1)[C@@H]1C[C@@H](CC(=O)NC3CCCCC3)O[C@H](CO)[C@@H]1O2	none (no result: dFosB activator, CDK5 p35 inh, Rtt109 Vps75, SMARCA2 activ, DYRK1A inh)
CCCCN=C(C)c1c(O)c2ccccc2oc1=O	esBAF inh 41.8
Cc1cc(NC(=O)CCCS(=O)(=O)c2nc(-c3cccs3)cc(C(F)(F)F)n2)no1	none (no result: esBAF inh)
C#CCn1c(=NC(=O)c2ccc(Cl)s2)sc2cccc(OC)c21	esBAF inh 49.8
Cc1ccc(-c2nc3ccc(NS(=O)(=O)c4ccccc4)cc3[nH]2)o1	esBAF inh 77.8
C=CCNC(=O)C1CC(=O)N(c2ccc(OCC(=O)Nc3ccccc3)cc2)C1 (stereo unspecified)	esBAF inh 53
COc1cccc(C2Cc3ccccc3C(=O)O2)c1 (stereo unspecified)	none (no result: esBAF inh)
Cc1ccc(NC(=O)c2cc3ccccc3cc2O)cc1	esBAF inh 44
COc1ccc(NC(=S)Nc2ccc3nsnc3c2)cc1	Rtt109 Vps75 54.2 (no result: esBAF inh)
COc1cccc(C=NN2CCCCCC2)c1OC	esBAF inh 45.0 (no result: DYRK1A inh)
O=C(NC1CCCCC1)[C@@H]1[C@@H](CO)[C@@H]2Cn3c(cccc3=O)[C@@H]2N1CCc1ccccc1	none (no result: dFosB activator, CDK5 p35 inh, Rtt109 Vps75, SMARCA2 activ, DYRK1A inh)
COc1ccc(NC(=O)c2ccc(-c3c(C)noc3C)c3ccoc23)cc1	esBAF inh 56 (no result: dFosB activator, CDK5 p35 inh, Rtt109 Vps75, DYRK1A inh)
Fc1ccc(CSc2ccc(-c3ccco3)nn2)cc1	none (no result: esBAF inh, DYRK1A inh)
CCOc1ccc(Nc2nc3c(c(=O)[nH]2)CCCC3)cc1	none
O=C(CNc1cccc(F)c1)N1CCc2ccccc2C1	esBAF inh 51.4
COc1cccc(/C=N/N2CCN(c3ccc(Cl)cc3)CC2)c1OC	none
O=C(C[C@H]1C[C@@H]2c3cc(NC(=O)NC4CCCC4)ccc3O[C@@H]2[C@H](CO)O1)NCc1ccncc1	none (no result: dFosB activator, CDK5 p35 inh, Rtt109 Vps75, SMARCA2 activ, DYRK1A inh)
C[C@@H]1CN([C@@H](C)CO)C(=O)Cc2cc(NC(=O)C3CCCCC3)ccc2O[C@H]1CN(C)Cc1ccccc1	none (no result: dFosB activator, CDK5 p35 inh, Rtt109 Vps75, SMARCA2 activ, DYRK1A inh)
O=C(Nc1ccccc1)c1cc(C2CCCCN2S(=O)(=O)c2ccccc2)on1 (stereo unspecified)	esBAF inh 52 (no result: dFosB activator, CDK5 p35 inh, Rtt109 Vps75, DYRK1A inh)
COc1ccc(S(=O)(=O)N2CCCCN3[C@H](CO)[C@H](c4ccc(C#CC(C)C)cc4)[C@H]3C2)cc1	none (no result: dFosB activator, CDK5 p35 inh, Rtt109 Vps75, SMARCA2 activ, DYRK1A inh)
O=C(Nc1ccc(Cl)cc1)c1ccc(CN2CCc3ccccc3C2)cc1	esBAF inh 48.8
Cn1c(=NN=Cc2ccccc2OCCO)sc2ccccc21	esBAF inh 56.5 (no result: dFosB activator, CDK5 p35 inh, Rtt109 Vps75, DYRK1A inh)
O=C(COC(=O)c1cc(NS(=O)(=O)c2cccs2)ccc1O)Nc1cc(Cl)ccc1Cl	dFosB activator 51 (no result: esBAF inh)
Cc1nc2ccc(N=NC3=C(O)CC(C)(C)CC3=O)cc2s1	esBAF inh 49
O=C(c1cc(-c2ccc(O)cc2)on1)N1CCc2ccccc2C1	none
CNc1ccccc1C(=O)OCC(=O)Nc1ccc2c(c1)OCO2	none
Cc1cnc(C(=O)Nc2ccc(N3CCCCC3)cc2)cn1	none (no result: esBAF inh)
CCCc1cc(C(=O)Nc2ccc(C(C)=O)cc2)no1	none
Cc1cnc(C(=O)Nc2ccc(OC(F)(F)F)cc2)cn1	esBAF inh 44.5 (no result: DYRK1A inh)
Cc1ccccc1NC(=O)c1cc2ccccn2n1	none (no result: esBAF inh)
